The values below come from PubChem BioAssay (EPA / NIEHS).

The source made the active and inactive calls. The calls were made as follows: active = hit-call score of the fitted dose curve at least 0.9, where 1 is the maximum; inactive = score below 0.9.

This assay in a line: APR_HepG2_CellLoss_24hr: Apredica 24-hour HepG2 Assay for Cell Loss (AID 2282908).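 As to AC50: fit in both directions so a hit may be cell loss or gain.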 The note with it: high-content imaging. Here is the method: APR_HepG2_24hr is a cell-based, multiplexed-readout assay that uses HepG2, a human liver cell line, with measurements taken at 24 hours after chemical dosing in a 384-well plate.APR_HepG2_CellLoss_24hr is one of 10 assay component(s) measured or calculated from the APR_HepG2_24hr assay. It is designed to make measurements of cell number, a form of viability reporter, as detected with fluorescence intensity signals by HCS Fluorescent Imaging technology.Data from the assay component APR_HepG2_CellLoss_24hr was analyzed into 1 assay endpoint. This assay endpoint, APR_HepG2_CellLoss_24hr, was analyzed with bidirectional fitting relative to DMSO as the negative control and baseline of activity. Using a type of viability reporter, measures of all nuclear dna for gain or loss-of-signal activity can be used to understand the viability at the cellular-level. Furthermore, this assay endpoint can be referred to as a secondary readout, because this assay has produced multiple assay endpoints where this one serves a viability function. To generalize the intended target to other relatable targets, this assay endpoint is annotated to the cell cycle intended target family, where the subfamily is proliferation.
Cells were treated with dimethyl sulfoxide (DMSO) as a solvent control at a final concentration of 0.5% v/v or with compounds in DMSO with a resulting final DMSO concentration of 0.5% v/v. Compound treatment was done at concentrations of 0.39, 0.78, 1.56, 3.12, 6.24, 12.5, 25, 50, 100, and 200 uM in duplicate on each plate. Cells were treated with compounds for 1, 24, or 72 hr. Carbonyl […] m-chloro-phenylhydrazone (CCCP) and taxol were used as positive controls for mitochondrial function and cytoskeletal stability, respectively; DMSO served as the negative control for this experiment. Cells were fixed by the direct addition of 50 uL formaldehyde in Hank's Balanced Salt Solution (HBSS) to a final concentration of 3.7%. After incubation in the fixation medium for 30 min at room temperature (293-298 K), cells were rinsed twice with HBSS and treated with cell permeabilization buffer (16 uL of 0.5% Triton X-100) for 10 min at room temperature (293-298 K) before labeling. For mitochondrial membrane potential and mitochondrial measurements, pre-fixed cells were incubated with 50 uL of MitoTracker Red CMXRos (Invitrogen) at a concentration of 250 nM for 30 min before fixation. In the remaining cases, post-fixed cells were labeled by incubation with a multiplexed mixture of primary antibodies in HBSS for 60 min at room temperature (293-298 K) to detect immunoreactivity of c-Jun (1:500), phospho-histone H3 (1:100), phospho-histone H2A.x (1:200), p53 (1:400), alpha-tubulin (1:200) and Hoechst 33342 (2 ug/mL). Cells were labeled for multiplexed imaging on two separate plates: a) Hoechst 33342, MitoTracker Red, phospho-histone H3, and alpha-tubulin, and b) Hoechst 33342, phospho-histone H2A.x, and c-Jun. A final rinse with HBSS (50 uL) was performed before analysis. The primary and secondary antibodies for the proteins were phospho-histone H3 (rabbit anti-phospho-histone H3 and FITC-donkey anti-rabbit IgG), phospho-histone H2A.x (mouse anti-phospho-histone H2A.x and FITC-donkey anti-mouse IgG), c-Jun (rabbit anti-phospho-c-Jun and Cy3-donkey anti-rabbit IgG), p53 (sheep anti-p53 and Cy5-donkey anti-sheep IgG), alpha-tubulin (mouse anti-alpha-tubulin and Cy5-donkey anti-mouse IgG). These antibodies are available as the CellCiphr HepG2 assay kit (Millipore).Digital images of each well were captured using a Cellomics ArrayScan VTI (Thermo Scientific Cellomics) (0.8 NA objective, 0.63x optical coupler, and XF-93 filter set) at 20x magnification. The images were acquired using the autofocus feature of the ArrayScan instrument, which entails the following steps. First, the camera focuses on channel 1 (Hoechst 33342), where nuclei are identified. Second, a Z offset of 1 um is used for capturing mitochondria (MitoTracker Red). […]
`O=C1CCCCC1`: the compound was called inactive. For orientation: AC50 means the concentration giving half of the maximal activity seen. Take `CC1(C)C(=O)NC(=O)N1CO`: the AC50 is 108 µM (active).

Consider `C=CCCCCCCCCCCCC`, for which the AC50 was 52.7 µM (active). With `CC(=O)OC1CC(C)OC(C)O1` (stereo not given), the compound was classed as inactive. Regarding `CCCCCCC(CCCCCCCCCCC(=O)OCC(COC(C)=O)OC(C)=O)OC(C)=O` (stereo not given), the outcome was inactive. Consider `CN(C)CCCN1c2ccccc2Sc2ccc(Cl)cc21`, for which the AC50 was 35 µM (active). For `Cc1cn([C@H]2C=C[C@@H](CO)O2)c(=O)[nH]c1=O`, the compound was classed as inactive.

With `c1ccc2occc2c1`, the call was inactive. Same read-out and setting: next, `CC(COCC(C)OC(=O)c1ccccc1)OC(=O)c1ccccc1` (stereo not given): “inactive”. `Cc1c(C)c2c(c(C)c1O)CCC(C)(COc1ccc(CC3SC(=O)NC3=O)cc1)O2` (stereo not given): the AC50 was 88.2 µM (active). Consider `CCCCC(CC)CO` (stereo not given), for which the compound was classed as inactive. Regarding `C/C=C/C=C/C(=O)O`, the compound was called inactive.

Turning to `CCN(CC)CCOc1ccc(C(=C(Cl)c2ccccc2)c2ccccc2)cc1`, the AC50 is 48 µM (active). For `CCCC[C@H]1CN(CC2CCOCC2)C(=O)OC12CCN(C1(C)CCN(C(=O)c3c(C)ncnc3C)CC1)CC2`, the compound was classed as inactive.

`Oc1ccccc1O`: the outcome was inactive. Take `CS(=O)(=O)c1ccc([C@@H](C[C@H]2CCC(=O)C2)C(=O)Nc2cnccn2)cc1Cl`: the compound was called inactive.

Consider `CCCCC(CC)COC(=O)CCCCCCCC(=O)OCC(CC)CCCC` (stereo not given), for which the compound was classed as inactive. `OCC(O)CO`: the compound was classed as inactive. On to `CC(=O)OCC(COC(C)=O)OC(C)=O`, for which the outcome was inactive. As for `Cc1ccc(C(C)(C)C)c(O)c1`, the AC50 is 108 µM (active). `O=C(O)CC(O)(CC(=O)O)C(=O)O`: the compound was called inactive.

Regarding `CSc1ccc(Oc2ccc(S(N)(=O)=O)cc2CN(C)C)cc1C`, the AC50 was 131 µM (active). As to `CCCCCCCCCC[N+](C)(C)[O-]`, the AC50 was 109 µM (active). With `CC(C)c1cccc(C(C)C)c1`, the compound was classed as inactive. Take `NC1CCCCC1`: the outcome was inactive. As for `CCCCCCCCCCCCCCOS(=O)(=O)O`, the AC50 is 117 µM (active).

On to `CC(N)=O`, for which the compound was classed as inactive. As for `COC(=O)[C@H]1[C@H]2C[C@@H]3c4[nH]c5cc(OC)ccc5c4CCN3C[C@H]2C[C@@H](OC(=O)c2cc(OC)c(OC)c(OC)c2)[C@@H]1OC`, the AC50 is 37.6 µM (active).

For `CCCCC(CC)COP(=O)(OCC(CC)CCCC)OCC(CC)CCCC` (stereo not given), the AC50 was 37.7 µM (active). As to `CCCC(=O)O`, the compound was called inactive. For the compound `CC(=O)O[C@]1(C(C)=O)CC[C@H]2[C@@H]3C=C(Cl)C4=CC(=O)[C@@H]5C[C@@H]5[C@]4(C)[C@H]3CC[C@@]21C`, the compound was classed as inactive.

Take `C/C=C/c1ccc(OC)cc1`: the outcome was inactive.

Take `O=C1OC(c2ccc(O)cc2)(c2ccc(O)cc2)c2ccccc21`: the AC50 is 90.7 µM (active). Turning to `CCc1nc(N)nc(N)c1-c1ccc(Cl)cc1`, the result was inactive. As for `CC1=C(C)S(=O)(=O)CCS1(=O)=O`, the outcome was inactive. `CCCCOC(=O)CCCCC(=O)OCCCC`: the compound was classed as inactive.

For `O=C(NS(=O)(=O)/C=C/c1cccs1)c1ccc(F)cc1Br`, the outcome was inactive.

Turning to `O=C1O[C@H]([C@H](O)CO)C(O)=C1O`, the outcome was inactive. On to `O=C1NC(=O)C(c2ccccc2)(c2ccccc2)N1`, for which the outcome was inactive. With `CN(C)C(=O)NC1(c2ccccc2)CCN(CC[C@@]2(c3ccc(F)c(F)c3)CN(C(=O)c3ccccc3)CCO2)CC1`, the compound was classed as inactive.
